This passage reports fold change, cell count and z-score results from PubChem BioAssay.

A short description of assay [1]: sensitizers of A549 cells to miR-34 induction, primary screen, imaging, A549 dox-inducible miR-34, nuclei and caspase counts (AID 1347080). Also: test concentration not given here. The following applies: A549 miR-34 inducible, Hoechst nuclei count, 48 h.
The nature of assay [2]: survival rescue of mitochondrial mutant cells in low glucose, primary screen, MELAS cybrids, Rieske KO mouse fibroblasts, CellTiter-Glo (AID 1508586;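 active = mean z-score across replicates of 1.96 or higher in either the MELAS or the Rieske mutant cell line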;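 also: test concentration not given here; z relative to plate mean and SD of compound and empty wells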). For orientation: ATP-based viability assays read luminescence as a measure of living cells.
The nature of assay [3]: viability rescue of complex I mutant cybrids, primary screen, cell-based, galactose medium, ATP luminescence (AID 1645843;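 active = z-score of at least 1.8 in each of two replicates, scored against plate mean and spread of sample wells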;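 also: positive z means more ATP and so rescue of galactose-driven cybrid death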). The following applies: complex I mutant cybrid cells, 72 h, stronger effect = higher value.
The mark [4] stands for this setting: stronger effect = lower value, cell number ratio, induced over uninduced.
Setting [5] is: measured here: relative caspase fold change +Dox/-Dox.
The mark [6] stands for this setting: measured here: total cells with miR-34 induction, stronger effect = lower value.
The mark [7] stands for this setting: measured here: total cells without miR-34 induction.
Setting [8] is: MELAS cybrid survival, CellTiter-Glo 48 h, stronger effect = higher value.
[9] abbreviates: Rieske KO mouse fibroblast survival, CellTiter-Glo 72 h.

Structures are written as SMILES. Values joined by “and” are separate entries in the source; they are usually repeats but may differ in a detail not shown here. Identical values can stand only once. Active and inactive are the calls of the source.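 The calls were made as follows, unless noted: active = compounds whose cell count with miR-34 switched on is under 0.7 times the count with it off; inactive = the rest.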

In the case of `Cc1ccc(C(=O)N2CCC(Cc3ccccc3)CC2)cc1`, the fold change is 0.922 (inactive) in assay [1] (setting [4]) and 1.12 in assay [1] (setting [5]). Further, the values for the cell count in assay [1] (setting [6]) and in assay [1] (setting [7]) were 7870 and 8540, respectively. The z-score in assay [2] (setting [8]) was -0.903 (inactive); in assay [2] (setting [9]), 0.658; in assay [3] it was -0.71 (inactive).
As for `CC1OC(OC2C(CO)OC(OC3C(CO)OC(O)C(O)C3O)C(O)C2O)C(O)C(O)C1NC1C=C(CO)C(O)C(O)C1O` (configuration not stated), the fold change was 0.923 (inactive) and 1.03 (inactive) in assay [1] (setting [4]); 1.2 and 0.703 in assay [1] (setting [5]). In addition, the cell count in assay [1] (setting [6]) is 9530 and 7300; in assay [1] (setting [7]), 10300 and 7090. For the same compound, the z-score in assay [2] (setting [8]) is -0.375 (inactive); in assay [2] (setting [9]), -0.157; in assay [3], 0.475 (inactive).
Regarding `CCn1cc(CNC(=O)Nc2nnc(C(C)(C)C)s2)cn1`, the fold change was 0.886 (inactive) in assay [1] (setting [4]) and 2.1 in assay [1] (setting [5]). Besides, the cell count in assay [1] (setting [6]) was 8600; in assay [1] (setting [7]), 9710. In addition, the results for the z-score in assay [2] (setting [8]), in assay [2] (setting [9]) and in assay [3] were 0.641 (inactive), -0.73 and -0.6 (inactive), respectively.
For the compound `O=C(O)CC(O)CC(O)C=Cc1c(C2CC2)nc2ccccc2c1-c1ccc(F)cc1` (configuration not stated), the fold change was 0.905 (inactive) and 0.948 (inactive) in assay [1] (setting [4]); 0.849 and 0.847 in assay [1] (setting [5]). In addition, the cell count in assay [1] (setting [6]) is 771 and 1550; in assay [1] (setting [7]), 852 and 1630. Also, the z-score in assay [2] (setting [8]) is 1.33 (inactive); in assay [2] (setting [9]), -0.125; in assay [3] it was -1.86 (inactive).
On to `O=C(NCCOc1cccnc1)c1ccc2ncsc2c1`, for which the fold change is 0.858 (inactive) in assay [1] (setting [4]) and 1.5 in assay [1] (setting [5]). The cell count was 7900 in assay [1] (setting [6]) and 9210 in assay [1] (setting [7]). Also, the figures for the z-score in assay [2] (setting [8]), in assay [2] (setting [9]) and in assay [3] were 0.0996 (inactive), -0.557 and -0.56 (inactive), respectively.
With `CSc1n[nH]c(-c2ccc(Cl)cc2)n1`, the fold change in assay [1] (setting [4]) is 0.939 (inactive); in assay [1] (setting [5]), 0.52. The cell count in assay [1] (setting [6]) was 8540; in assay [1] (setting [7]), 9100. Besides, the z-score in assay [2] (setting [8]) was 1.97 (active); in assay [2] (setting [9]), -0.569; in assay [3], 0.11 (inactive).
With `CSc1ccccc1C(=O)N1CCc2[nH]nc(COc3ccccc3)c2C1`, the results for the fold change in assay [1] (setting [4]) and in assay [1] (setting [5]) were 0.941 (inactive) and 0.435, respectively. Also, the cell count came out at 8390 in assay [1] (setting [6]) and 8920 in assay [1] (setting [7]). Besides, the values for the z-score in assay [2] (setting [8]), in assay [2] (setting [9]) and in assay [3] were -0.515 (inactive), 0.374 and 1.12 (inactive), respectively.
Take `Cc1nc(CCNC(=O)Nc2nnc(-c3cccs3)s2)sc1C`: the fold change was 0.877 (inactive) in assay [1] (setting [4]) and 1.44 in assay [1] (setting [5]). The cell count in assay [1] (setting [6]) was found to be 7610; in assay [1] (setting [7]), 8680. In addition, the z-score in assay [2] (setting [8]) was -0.443 (inactive); in assay [2] (setting [9]) it was -0.248; in assay [3], 0.645 (inactive).
On to `O=C(NCc1ccccn1)c1ccc(Oc2ccccc2)cc1`, for which the fold change is 0.933 (inactive) in assay [1] (setting [4]) and 0.296 in assay [1] (setting [5]). Further, the cell count in assay [1] (setting [6]) was found to be 8650; in assay [1] (setting [7]) it was 9270. Further, the z-score in assay [2] (setting [8]) is 0.509 (inactive); in assay [2] (setting [9]), -0.417; in assay [3] it was 0.08 (inactive).
Turning to `Cc1ccc(NC(=O)c2ccc3nccnc3c2)cn1`, the fold change in assay [1] (setting [4]) was 0.855 (inactive); in assay [1] (setting [5]), 1.41. Moreover, the cell count turned out to be 8560 in assay [1] (setting [6]) and 10000 in assay [1] (setting [7]). Further, the z-score in assay [2] (setting [8]) was 0.00943 (inactive); in assay [2] (setting [9]), -0.47; in assay [3], -0.48 (inactive).
For the compound `CC[C@H](C)[C@H](NC(=O)c1nc2ccccc2c(=O)[nH]1)C(=O)OC`, the results for the fold change in assay [1] (setting [4]) and in assay [1] (setting [5]) were 0.844 (inactive) and 2.34, respectively. The figures for the cell count in assay [1] (setting [6]) and in assay [1] (setting [7]) were 7550 and 8940, respectively. In addition, the z-score in assay [2] (setting [8]) is 0.166 (inactive); in assay [2] (setting [9]), -0.367; in assay [3] it was -0.31 (inactive).
For the compound `NC1=NC(=O)C(=Cc2ccc(-c3ccc(C(=O)O)cc3)o2)S1`, the fold change in assay [1] (setting [4]) was 0.91 (inactive); in assay [1] (setting [5]), 0.479. For the same compound, the results for the cell count in assay [1] (setting [6]) and in assay [1] (setting [7]) were 8530 and 9370, respectively. In addition, the figures for the z-score in assay [2] (setting [8]), in assay [2] (setting [9]) and in assay [3] were 0.721 (inactive), -0.231 and 0.485 (inactive), respectively.
In the case of `c1cc(CN2CCN3CCCC3C2)n(-c2nccs2)c1` (configuration not stated), the fold change in assay [1] (setting [4]) is 0.908 (inactive); in assay [1] (setting [5]) it was 1.4. In addition, the cell count in assay [1] (setting [6]) turned out to be 8290; in assay [1] (setting [7]), 9130. For the same compound, the z-score was 0.256 (inactive) in assay [2] (setting [8]), -0.144 in assay [2] (setting [9]) and -0.595 (inactive) in assay [3].
For `CC(NC(=O)OCc1ccccc1)C(=O)O` (configuration not stated), the fold change in assay [1] (setting [4]) was 0.909 (inactive); in assay [1] (setting [5]) it was 0.337. Moreover, the cell count in assay [1] (setting [6]) turned out to be 9090; in assay [1] (setting [7]), 10000. Besides, the z-score was 0.137 (inactive) in assay [2] (setting [8]), 0.148 in assay [2] (setting [9]) and 0.185 (inactive) in assay [3].
With `NS(=O)(=O)c1ccc(CCC(=O)O)cc1`, the fold change in assay [1] (setting [4]) is 0.881 (inactive); in assay [1] (setting [5]), 0.214. Moreover, the figures for the cell count in assay [1] (setting [6]) and in assay [1] (setting [7]) were 8780 and 9960, respectively. The z-score in assay [2] (setting [8]) was 0.234 (inactive); in assay [2] (setting [9]), -0.0972; in assay [3] it was 0.14 (inactive).
On to `Cn1nc(C(C)(C)C)cc1NC(=O)Cn1cc(-c2ccccc2N)cn1`, for which the fold change in assay [1] (setting [4]) was 0.913 (inactive); in assay [1] (setting [5]), 1.7. Also, the cell count in assay [1] (setting [6]) was 8250; in assay [1] (setting [7]), 9040. Besides, the z-score in assay [2] (setting [8]) was 0.154 (inactive); in assay [2] (setting [9]) it was -0.442; in assay [3], -0.46 (inactive).
For the compound `O=S(=O)(O)CCNC1CCCCC1`, the fold change in assay [1] (setting [4]) is 0.931 (inactive); in assay [1] (setting [5]) it was 0.147. The cell count in assay [1] (setting [6]) came to 9490; in assay [1] (setting [7]), 10200. Moreover, the z-score in assay [2] (setting [8]) was 0.282 (inactive); in assay [2] (setting [9]), -0.218; in assay [3] it was 0.78 (inactive).
As for `CS(=O)(=O)Nc1ccc(C(=O)O)cc1`, the fold change is 0.918 (inactive) in assay [1] (setting [4]) and 0.714 in assay [1] (setting [5]). In addition, the cell count in assay [1] (setting [6]) amounted to 8860; in assay [1] (setting [7]), 9650. The z-score in assay [2] (setting [8]) was 0.13 (inactive); in assay [2] (setting [9]) it was -0.244; in assay [3], 0.365 (inactive).
`CC(C)C(NC(=O)Cc1c[nH]c2ccccc12)C(=O)O` (configuration not stated): the fold change in assay [1] (setting [4]) was 0.857 (inactive); in assay [1] (setting [5]), 0.806. Further, the cell count in assay [1] (setting [6]) came out at 8140; in assay [1] (setting [7]) it was 9500. Also, the z-score in assay [2] (setting [8]) is -1.19 (inactive); in assay [2] (setting [9]), -0.306; in assay [3], 0.47 (inactive).
As to `Nc1ncc(Cc2ccccc2)s1`, the fold change in assay [1] (setting [4]) was 0.906 (inactive); in assay [1] (setting [5]), 0.514. Also, the cell count in assay [1] (setting [6]) turned out to be 8010; in assay [1] (setting [7]), 8850. Also, the z-score in assay [2] (setting [8]) was -0.355 (inactive); in assay [2] (setting [9]), -0.511; in assay [3] it was -0.26 (inactive).
Regarding `O=C(NCCc1nc2ccc(F)cc2[nH]1)c1cnccn1`, the fold change is 0.896 (inactive) in assay [1] (setting [4]) and 1.56 in assay [1] (setting [5]). Besides, the cell count in assay [1] (setting [6]) stood at 8500; in assay [1] (setting [7]), 9500. Further, the z-score in assay [2] (setting [8]) is 0.845 (inactive); in assay [2] (setting [9]) it was -0.308; in assay [3], -0.435 (inactive).
Turning to `O=C(O)c1ccc(-c2ccccc2C(F)(F)F)o1`, the results for the fold change in assay [1] (setting [4]) and in assay [1] (setting [5]) were 0.879 (inactive) and 0.45, respectively. Besides, the cell count in assay [1] (setting [6]) came out at 8380; in assay [1] (setting [7]) it was 9530. Besides, the z-score is 0.000745 (inactive) in assay [2] (setting [8]), -0.553 in assay [2] (setting [9]) and 0.155 (inactive) in assay [3].
Turning to `Cc1ccc(CN2CCN(c3ncnc4sccc34)CC2=O)cc1`, the fold change is 0.911 (inactive) in assay [1] (setting [4]) and 1.87 in assay [1] (setting [5]). The values for the cell count in assay [1] (setting [6]) and in assay [1] (setting [7]) were 4200 and 4610, respectively. The z-score is -0.0356 (inactive) in assay [2] (setting [8]), -0.417 in assay [2] (setting [9]) and 3.8 (active) in assay [3].
On to `OB(O)c1ccccc1`, for which the values for the fold change in assay [1] (setting [4]) and in assay [1] (setting [5]) were 0.876 (inactive) and 0.386, respectively. Besides, the figures for the cell count in assay [1] (setting [6]) and in assay [1] (setting [7]) were 7850 and 8950, respectively. Besides, the z-score in assay [2] (setting [8]) is -0.818 (inactive); in assay [2] (setting [9]), 0.216; in assay [3] it was 0.615 (inactive).
With `Cc1cccc2c(C(=O)N3C4CCCCC3CCC4)cc(-c3cncnc3)nc12`, the fold change in assay [1] (setting [4]) was 0.922 (inactive); in assay [1] (setting [5]) it was 1.14. Besides, the cell count in assay [1] (setting [6]) came out at 8060; in assay [1] (setting [7]), 8740. The z-score in assay [2] (setting [8]) is 0.139 (inactive); in assay [2] (setting [9]), -0.667; in assay [3], -0.275 (inactive).
`Cc1ccc2nc(C3CCCN3c3ncc(C)c(-c4cnn(C)c4)n3)[nH]c2c1` (configuration not stated): the fold change in assay [1] (setting [4]) was 0.91 (inactive); in assay [1] (setting [5]), 1.37. In addition, the cell count came to 7980 in assay [1] (setting [6]) and 8770 in assay [1] (setting [7]). Further, the z-score was -0.0346 (inactive) in assay [2] (setting [8]), 0.328 in assay [2] (setting [9]) and -0.325 (inactive) in assay [3].
